This is a sample that favours compounds with a hit; in the whole collection about 3.4% have one here.
PLC-gamma1 inh: blocks human PLC-gamma1 enzyme activity | P19174 | purified PLC-gamma1, fluorogenic substrate, fluorescence | inhibition, % at 12.2 µM | hit rate 0.84% among 370,000 | AID 720700; in the data active = inhibition above about 9.5%
PLC-beta3 inh: blocks human PLC-beta3 enzyme activity. Q01970. Purified PLC-beta3, fluorogenic substrate, fluorescence. inhibition, % at 12.2 µM. hit rate 0.18% among 370,000. AID 720704;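 also: 0% = median of compound wells on plate and 100% = full blocker control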
ADAM17 inh: ADAM17 inhibition, QFRET primary screen. P78536. recombinant ADAM17, EDANS/DABCYL FRET peptide cleavage. inhibition, % at 6.95 µM. hit rate 0.83% among 370,000;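 active = inhibition above the mean of compounds lying between control limits plus 3 SD, set per campaign, cut at about 8.5% in these data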;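 also: 0% = DMSO-only wells as the low control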
ADAM10 inh: inhibits human ADAM10 | recombinant ADAM10, EDANS/DABCYL FRET peptide cleavage, 3 h | inhibition, % at 7 µM | hit rate 0.62% among 370,000 | AID 720582;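 active = inhibition above a per-campaign cutoff equal to the mean of compounds falling between control-based bounds plus 3 SD, cut at about 20% in these data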;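 also: 0% = DMSO wells while the 100% control is not disclosed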
proKLK7 act: proKLK7 (human) activation, primary screen; purified proKLK7, EDANS-DABCYL substrate fluorescence; 100% is mature enzyme control, 0% vehicle; activation, % at 7 µM; hit rate 0.9% among 370,000;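 active = activation above the mean of all tested compounds plus 3 SD, computed per campaign excluding outliers beyond control limits, cut at about 13% in these data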
HGIII-sPLA2 inh: Inhibits HGIII-sPLA2 liposome hydrolysis, primary screen; Q9NZ20; QFRET BODIPY PC-A2 liposome hydrolysis, fluorescence; inhibition, % at 12.2 µM; hit rate 0.56% among 370,000; AID 743126;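 active = inhibition above mean plus 3 SD of compounds lying within the high and low control bounds, cut at about 19% in these data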;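 also: 0% = median of test compound wells and 100% = no enzyme DMSO wells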
Target sequence (Q9NZ20 whole entry, looked up): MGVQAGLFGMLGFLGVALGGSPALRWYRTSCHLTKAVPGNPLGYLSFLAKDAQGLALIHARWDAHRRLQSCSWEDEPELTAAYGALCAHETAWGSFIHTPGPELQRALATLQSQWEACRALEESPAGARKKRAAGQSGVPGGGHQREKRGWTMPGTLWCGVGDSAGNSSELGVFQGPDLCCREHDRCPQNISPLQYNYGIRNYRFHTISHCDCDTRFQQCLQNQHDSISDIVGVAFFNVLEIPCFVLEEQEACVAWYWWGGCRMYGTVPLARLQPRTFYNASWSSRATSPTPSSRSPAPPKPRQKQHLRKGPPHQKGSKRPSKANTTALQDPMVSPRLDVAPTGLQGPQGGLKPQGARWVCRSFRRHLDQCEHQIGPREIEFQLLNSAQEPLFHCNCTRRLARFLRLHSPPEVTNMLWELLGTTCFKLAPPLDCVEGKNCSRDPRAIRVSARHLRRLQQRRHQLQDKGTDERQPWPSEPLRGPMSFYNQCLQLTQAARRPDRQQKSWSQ
PLCg1 ctr: inhibits human PLC-gamma1 in PLC-beta3 counter-screen. inhibition, % at 12.3 µM. purified PLC-gamma1, fluorogenic substrate, fluorescence. hit rate 3.1% among 3,300. shares compounds with PLC-gamma1 inh; in the data active = inhibition above about 9.5%
PLCb3 confirm: confirmation of human PLC-beta3 inhibitors | shares compounds with PLC-gamma1 inh | purified PLC-beta3, fluorogenic substrate fluorescence | inhibition, % at 12.3 µM | hit rate 1% among 3,300 | AID 743261
* hit, by the source's call; i = inactive; . = no result given. Rule as the data show it, unless noted: active = inhibition above about 11%; inactive = the rest.

SMILES	PLC-gamma1 inh	PLC-beta3 inh	ADAM17 inh	ADAM10 inh	proKLK7 act	HGIII-sPLA2 inh	PLCg1 ctr	PLCb3 confirm
Nc1[nH]c2cc(Cl)ccc2c1C(=O)N1CCOCC1	-5	-7	1	-7	1	11	.	.
CCNCc1cc(OCC)c(OCC(=O)NCCc2ccccc2)cc1Cl	12*	-5	5	14	-1	-18	-8	-2
O=C(COc1ccccc1)N1CCN(C(=O)c2cccs2)CC1	3	3	-1	9	0	4	.	.
CCOC(=O)CC[C@@H]1CC[C@]2(CCCN(C(=O)c3ccco3)C2)O1	-1	1	3	3	0	2	.	.
Cc1ccc(N2CC(C(=O)Nc3ccc(S(=O)(=O)N4CCCC4)cc3)CC2=O)cc1 (configuration not stated)	15*	2	3	11	1	-27	-1	0
O=C1OC[C@H]2CCCC[C@@H](CO)ON12	9.6*	2	4	5	0	12	0	0
Cc1cccc(CCNC(=O)CSc2nc3c([nH]2)c(=O)n(C)c(=O)n3C)c1	-1	-3	-4	-9	0	4	.	.
COc1c(C)cc(C(=O)C2CCCN(C(=O)/C=C/c3ccccn3)C2)cc1C (configuration not stated)	11*	11*	2	11	0	9	-4	-5
CN(Cc1ccc(F)cc1)C(=O)c1cccc2c1C(=O)N(Cc1cccnc1)C2	1	1	-4	-10	0	5	.	.
CCc1ccc(NC(=O)C(C)OC(=O)c2cc(=O)[nH]c3ccc(S(=O)(=O)Nc4ccc(F)cc4)cc23)cc1 (configuration not stated)	-5	0	-2	-9	0	-5	.	.
Cc1ccc(S(=O)(=O)N2C=C(c3ccccc3)c3ccccc3-c3ccccc32)cc1	1	-1	0	3	.	0	.	.
O=C(COC(=O)CC12CC3CC(CC(Br)(C3)C1)C2)NC(=O)NCc1ccco1	11*	7	8	9	0	5	-7	-6
C#CCN1CC(N(C)CCOC(=O)c2cc3ccccc3[nH]2)CS1(=O)=O (configuration not stated)	-3	-5	-4	-6	1	-1	.	.
COC(=O)NCc1ccc(Cl)c(Cl)c1	12*	2	4	-5	0	10	-7	-3
Cc1ccc(CN2CCCCC(NC(=O)c3ccc4ccccc4c3)C2=O)cc1 (configuration not stated)	-3	2	3	6	0	-1	.	.
O=C1Nc2ccccc2Oc2cc([N+](=O)[O-])cc(Oc3ccccc3)c21	3	1	0	5	0	0	.	.
O=C1CCC[C@H]2C[C@H](NCc3ccc(Cl)c(Cl)c3)CC[C@]23CCCN13	0	0	-3	-1	.	-1	.	.
O=C(Nc1cccs1)OC1CC2CC1[C@H]1CCCCN1C2 (some centres not stated)	0	-1	1	2	1	0	.	.
Cn1c(SCC(=O)c2c(N)n(C)c(=O)n(C)c2=O)nnc1-c1ccccc1	15*	3	5	6	0	3	-6	-1
Cc1ccc2c(c1)c(N=Nc1cccc(C(=O)O)c1)c(O)n2C	13*	1	2	2	-1	13	-8	-8
CN1C2=N[C@H](c3cccc(C(F)(F)F)c3)CC(=O)N2/C(=C\c2ccccc2)[C@H]1c1ccccc1	-2	-2	-2	-1	.	-4	.	.
COc1cc(/C=N\Nc2nncn2N)ccc1OC(C)=O	14*	1	2	-1	0	2	0	-4
C[C@H]1COc2cc(N3CCSCC3)ccc2S(=O)(=O)N1C	0	-2	-7	-17	-1	17	.	.
